This note sets out measurements from PubChem BioAssay (NCATS).

For assay [1], the target named is Rap guanine nucleotide exchange factor 4 (Homo sapiens) (UniProt Q8WZA2). Kind of assay: Confirmatory qHTS for agonist of cAMP-regulated guanine nucleotide exchange factor 4 (EPAC2) (AID 1645884).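 Also: nucleotide exchange releases bodipy-GDP from Rap1 and this lowers its fluorescence; nearly all actives have a fitted effect of over 65% in size.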 Also: potency is read from the fitted curve at half-maximal effect. As to activation: % is scaled to controls: 0 for no effect and ±100 for the full control effect. Background: qHTS replaces the single test concentration by a dilution series.
Rap guanine nucleotide exchange factor 4 (Homo sapiens), sequence (Q8WZA2 whole entry, looked up): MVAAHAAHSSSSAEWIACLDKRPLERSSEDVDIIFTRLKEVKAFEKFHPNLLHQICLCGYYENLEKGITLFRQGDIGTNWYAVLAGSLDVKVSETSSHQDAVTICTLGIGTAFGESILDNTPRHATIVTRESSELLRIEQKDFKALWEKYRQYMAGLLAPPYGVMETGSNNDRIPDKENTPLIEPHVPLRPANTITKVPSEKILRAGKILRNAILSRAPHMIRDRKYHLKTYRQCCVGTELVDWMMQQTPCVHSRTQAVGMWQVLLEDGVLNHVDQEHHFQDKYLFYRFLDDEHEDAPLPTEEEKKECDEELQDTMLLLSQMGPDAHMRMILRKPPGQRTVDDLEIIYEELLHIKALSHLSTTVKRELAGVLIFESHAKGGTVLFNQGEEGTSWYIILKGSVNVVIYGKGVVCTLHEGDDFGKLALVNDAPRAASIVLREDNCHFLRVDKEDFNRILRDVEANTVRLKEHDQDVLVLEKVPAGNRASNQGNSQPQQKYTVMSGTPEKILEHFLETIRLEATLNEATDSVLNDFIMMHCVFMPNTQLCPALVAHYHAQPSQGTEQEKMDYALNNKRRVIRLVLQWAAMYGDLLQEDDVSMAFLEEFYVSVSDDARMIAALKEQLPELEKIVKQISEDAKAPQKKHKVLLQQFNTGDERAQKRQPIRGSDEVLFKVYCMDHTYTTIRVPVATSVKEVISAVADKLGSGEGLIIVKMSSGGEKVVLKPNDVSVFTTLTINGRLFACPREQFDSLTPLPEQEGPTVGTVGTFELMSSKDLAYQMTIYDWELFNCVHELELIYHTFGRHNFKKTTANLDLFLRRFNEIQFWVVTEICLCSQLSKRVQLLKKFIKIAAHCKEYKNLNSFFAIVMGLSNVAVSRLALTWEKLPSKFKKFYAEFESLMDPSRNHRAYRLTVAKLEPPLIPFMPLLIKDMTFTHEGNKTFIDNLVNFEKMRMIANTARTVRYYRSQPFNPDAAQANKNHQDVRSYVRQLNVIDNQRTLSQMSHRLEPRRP
Assay [2] has the same target. The experiment in a line: Confirmatory qHTS for antagonist of cAMP-regulated guanine nucleotide exchange factor 4 (EPAC2) (AID 1645885). Also: nearly all actives have a fitted effect of over 25% in size. Also: potency is read from the fitted curve at half-maximal effect. As to activity change, negative = inhibition: % is scaled to controls: 0 for no effect and ±100 for the full control effect.
Assay [3] deals with Rap guanine nucleotide exchange factor 3 (Homo sapiens) (UniProt O95398). The experiment in a line: Counterscreen qHTS for antagonist of cAMP-regulated guanine nucleotide exchange factor 3 (EPAC1) (AID 1645888). Also: potency is read from the fitted curve at half-maximal effect.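 As to activity change, negative = inhibition: fluorescence loss as bound BODIPY-GDP is released from Rap1B; % of control where 0% means no effect.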 In a few lines: (§1)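 Measured: fluorescence of BODIPY-GDP bound to Rap1B, which falls as exchange proceeds. Conditions include 50 uM competing GDP, 5 and 30 min reads, and a later cAMP challenge for antagonist detection.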
Rap guanine nucleotide exchange factor 3 (Homo sapiens), sequence (O95398 whole entry, looked up): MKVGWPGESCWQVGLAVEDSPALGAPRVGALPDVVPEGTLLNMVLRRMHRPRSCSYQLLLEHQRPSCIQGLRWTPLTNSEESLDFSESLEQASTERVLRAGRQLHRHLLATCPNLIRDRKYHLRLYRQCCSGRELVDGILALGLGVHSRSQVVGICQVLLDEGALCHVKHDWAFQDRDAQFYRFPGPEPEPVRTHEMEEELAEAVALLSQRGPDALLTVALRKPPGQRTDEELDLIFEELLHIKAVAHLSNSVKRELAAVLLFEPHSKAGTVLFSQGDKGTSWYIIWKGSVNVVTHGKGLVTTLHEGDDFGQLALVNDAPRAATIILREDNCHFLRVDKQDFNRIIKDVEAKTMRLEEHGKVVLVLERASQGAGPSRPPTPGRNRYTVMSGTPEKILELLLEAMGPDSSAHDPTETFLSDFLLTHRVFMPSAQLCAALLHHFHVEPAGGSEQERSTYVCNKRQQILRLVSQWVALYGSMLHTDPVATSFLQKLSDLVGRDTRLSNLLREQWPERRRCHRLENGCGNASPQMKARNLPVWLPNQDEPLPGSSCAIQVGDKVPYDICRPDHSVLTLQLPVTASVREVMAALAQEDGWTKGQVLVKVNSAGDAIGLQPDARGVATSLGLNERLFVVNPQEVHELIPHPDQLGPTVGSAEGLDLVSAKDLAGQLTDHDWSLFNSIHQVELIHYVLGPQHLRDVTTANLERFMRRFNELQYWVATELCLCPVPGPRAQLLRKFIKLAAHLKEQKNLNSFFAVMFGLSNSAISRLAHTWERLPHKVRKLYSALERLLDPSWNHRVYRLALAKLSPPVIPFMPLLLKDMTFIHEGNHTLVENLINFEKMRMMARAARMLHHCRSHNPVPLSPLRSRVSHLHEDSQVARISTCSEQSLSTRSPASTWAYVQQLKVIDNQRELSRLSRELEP
Background: Counterscreens check selectivity or assay interference.

The target is the same in assay [4]. Kind of assay: Counterscreen qHTS for agonist of cAMP-regulated guanine nucleotide exchange factor 3 (EPAC1) (AID 1645889). Also: nearly all actives have a fitted effect of over 40% in size. Also: potency is read from the fitted curve at half-maximal effect. As to activation: % of control where 0% means no effect. In a few lines:
as §1

Assay [5] deals with Tumor susceptibility gene 101 protein (Homo sapiens) (UniProt Q99816). Kind of assay: qHTS Assay for Iinhibitors of HIV-1 Budding by Blocking the Interaction of PTAP/TSG101: Hit Validation (AID 651600). Also: nearly all actives have a fitted effect of over 70% in size. Also: potency is read from the fitted curve at half-maximal effect. As to activity change, negative = inhibition: % is scaled to controls: 0 for no effect and ±100 for the full control effect. In a few lines: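 Measuring PTAP–Tsg101 interaction by FP: protein at 10 uM and fluorescent peptide at 50 nM (final), buffer 10 mM HEPES pH 7.5 with 0.15 M NaCl, 3 mM EDTA, 0.1 mM TCEP, 0.01% Tween 20; 20 min incubation, r.t.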
Tumor susceptibility gene 101 protein (Homo sapiens), sequence (Q99816 whole entry, looked up): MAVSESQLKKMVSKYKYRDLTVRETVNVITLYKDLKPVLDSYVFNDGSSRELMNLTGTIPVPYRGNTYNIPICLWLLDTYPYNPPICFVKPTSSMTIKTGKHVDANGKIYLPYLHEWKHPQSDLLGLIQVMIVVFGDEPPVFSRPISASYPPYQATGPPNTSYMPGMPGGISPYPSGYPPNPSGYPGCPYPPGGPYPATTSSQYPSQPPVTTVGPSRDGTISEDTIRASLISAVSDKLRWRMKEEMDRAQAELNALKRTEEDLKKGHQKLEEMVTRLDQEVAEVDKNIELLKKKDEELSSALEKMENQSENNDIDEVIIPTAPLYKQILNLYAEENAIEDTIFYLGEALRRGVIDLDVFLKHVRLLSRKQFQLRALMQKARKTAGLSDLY

Assay [6] has as its target Cytochrome P450 3A4 (Homo sapiens) (UniProt P08684). Kind of assay: qHTS Assay for Inhibitors and Substrates of Cytochrome P450 3A4 (AID 884). Also: potency is read from the fitted curve at half-maximal effect; nearly all actives have a fitted effect of over 50% in size. Put shortly:
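Luminescent readout of luciferin produced by CYP3A4 (20 nM) dealkylation of Luciferin-PPXE, 25 uM (its KM). NADPH-driven reaction ran 60 min at RT after 10 min compound preincubation; data scaled to 57 uM ketoconazole as 100% inhibition.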

The target is the same in assay [7]. The experiment in a line: qHTS Assay for Activators of Cytochrome P450 3A4 (AID 885). Also: nearly all actives have a fitted effect of over 65% in size. Put shortly:
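Luminescent readout of luciferin formed from 25 uM Luciferin-PPXE (KM level) by 20 nM CYP3A4 in 200 mM KPO4, with 60 min NADPH-driven reaction at room temperature after 10 min compound exposure. Ketoconazole (57 uM) defined 100% inhibition.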

Assay [8] concerns the target Ubiquitin carboxyl-terminal hydrolase 1 (Homo sapiens) (UniProt O94782). The experiment in a line: Inhibitors of USP1/UAF1: Pilot qHTS (AID 504865).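 Also: rhodamine fluorescence freed from ubiquitin-rhodamine substrate followed over time; top concentration of the series differs between compounds; % is scaled to controls: 0 for no effect and ±100 for the full control effect; nearly all actives have a fitted effect of over 35% in size.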 In a few lines:
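Enzyme-free wells gave the negative control, while test wells held 1nM USP1/UAF1 preincubated with compound for 15 min at room temperature. Ub-Rho at 150nM final started the reaction, and fluorescence at 480/540 nm was recorded kinetically.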

For assay [9], the target named is DNA dC->dU-editing enzyme APOBEC-3G (Homo sapiens) (UniProt Q9HC16). Kind of assay: qHTS for inhibitors of Vif-A3G interactions: Validation (AID 588379). Also: 0% is about no effect. In a few lines: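 Yellow fluorescence (Ex 488, Em 500-530) of Vif-coexpressing HeLa A3G-eYFP cells, scanned by Acumen cytometer, reports blocked A3G degradation. Cells plated at 700/well overnight at 37 deg C before compound addition, then a further overnight compound incubation at 37 deg C.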
DNA dC->dU-editing enzyme APOBEC-3G (Homo sapiens), sequence (Q9HC16 whole entry, looked up): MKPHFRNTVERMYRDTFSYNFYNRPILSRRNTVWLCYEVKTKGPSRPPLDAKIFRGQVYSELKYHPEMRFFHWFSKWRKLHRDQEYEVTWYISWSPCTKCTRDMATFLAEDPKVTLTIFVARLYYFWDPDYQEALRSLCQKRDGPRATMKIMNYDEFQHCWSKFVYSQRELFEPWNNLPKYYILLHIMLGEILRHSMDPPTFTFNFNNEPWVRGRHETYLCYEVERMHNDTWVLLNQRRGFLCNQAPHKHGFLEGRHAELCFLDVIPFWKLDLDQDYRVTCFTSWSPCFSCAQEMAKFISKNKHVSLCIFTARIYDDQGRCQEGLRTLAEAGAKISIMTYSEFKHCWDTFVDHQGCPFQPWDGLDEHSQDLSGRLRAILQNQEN

Values without a mark were called inactive. Inconclusive results are not listed. The source made the active and inactive calls. Calls follow the shape of the dose curve; as a rule, active = well fitted curve in the direction sought with a large enough effect; inconclusive = small, poorly fitted or top-dose-only effect, or another doubt; inactive = no such curve, though single readings can be large; an effect the other way counts as inactive or inconclusive.

Cytochrome P450 3A4 (Homo sapiens), sequence (P08684 whole entry, looked up): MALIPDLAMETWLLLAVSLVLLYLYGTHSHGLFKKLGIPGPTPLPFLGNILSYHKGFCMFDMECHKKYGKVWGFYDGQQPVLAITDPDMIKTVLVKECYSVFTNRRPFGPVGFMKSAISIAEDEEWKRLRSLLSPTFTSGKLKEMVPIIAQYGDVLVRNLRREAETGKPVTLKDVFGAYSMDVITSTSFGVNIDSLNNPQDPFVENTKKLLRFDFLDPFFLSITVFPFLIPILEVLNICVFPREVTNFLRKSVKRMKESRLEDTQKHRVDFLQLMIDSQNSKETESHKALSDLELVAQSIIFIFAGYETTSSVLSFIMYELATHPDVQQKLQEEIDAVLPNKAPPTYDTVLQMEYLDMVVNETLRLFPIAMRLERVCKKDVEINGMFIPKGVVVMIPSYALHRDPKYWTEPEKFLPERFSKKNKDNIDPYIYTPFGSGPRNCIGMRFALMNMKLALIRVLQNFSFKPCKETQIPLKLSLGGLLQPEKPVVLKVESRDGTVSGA
Ubiquitin carboxyl-terminal hydrolase 1 (Homo sapiens), sequence (O94782 whole entry, looked up): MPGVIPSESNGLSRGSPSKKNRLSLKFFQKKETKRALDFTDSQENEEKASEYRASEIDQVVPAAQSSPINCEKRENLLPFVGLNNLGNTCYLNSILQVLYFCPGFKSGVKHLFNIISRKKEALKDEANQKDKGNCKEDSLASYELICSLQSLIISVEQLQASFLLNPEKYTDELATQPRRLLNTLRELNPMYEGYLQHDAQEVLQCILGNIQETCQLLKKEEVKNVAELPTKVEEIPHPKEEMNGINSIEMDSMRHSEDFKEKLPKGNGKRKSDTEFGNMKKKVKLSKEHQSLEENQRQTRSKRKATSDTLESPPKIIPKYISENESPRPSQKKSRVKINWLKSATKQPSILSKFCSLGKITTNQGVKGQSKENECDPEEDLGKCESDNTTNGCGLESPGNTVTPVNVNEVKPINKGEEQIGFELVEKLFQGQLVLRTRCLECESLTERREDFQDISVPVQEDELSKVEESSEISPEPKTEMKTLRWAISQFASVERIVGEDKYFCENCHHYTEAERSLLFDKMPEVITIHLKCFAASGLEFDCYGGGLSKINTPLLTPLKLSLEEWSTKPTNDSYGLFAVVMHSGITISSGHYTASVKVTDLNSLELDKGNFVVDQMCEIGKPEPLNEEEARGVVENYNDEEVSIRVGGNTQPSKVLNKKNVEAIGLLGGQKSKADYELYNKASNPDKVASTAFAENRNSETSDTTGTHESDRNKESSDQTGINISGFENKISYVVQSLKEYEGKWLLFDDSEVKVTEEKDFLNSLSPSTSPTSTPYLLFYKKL

Take `CCc1ccc(N=C2NC(=O)/C(=C/c3ccc(OCC(=O)O)cc3)S2)cc1`: the activation in [1] was 8.62% [at 17.1 µM, percent relative to cAMP agonist control]; in assay [4], 14.2% [at 30.8 µM]. Further, the Potency result in assay [2] is “inactive”. Further, in [3], the activity change, negative = inhibition is -19.4% [at 30.8 µM].

Take `CCC(C)n1c(=N)c(C#N)cc2c(=O)n3ccccc3nc21` (stereo unspecified): the activation was -1.22% [at 17.1 µM, percent relative to cAMP agonist control] in [1] and -4.07% [at 30.8 µM] in [4]. Besides, in assay [2], the Potency entry is “inactive”. For the same molecule, in [3], the activity change, negative = inhibition was -20.2% [at 30.8 µM].

Turning to `CCOc1cc(/C=C2\SC(=Nc3ccc(CC)cc3)NC2=O)ccc1OCC(=O)O`, the Potency result in assay [1], in [2], in assay [3] and in assay [4] was “inactive” each time.

For the molecule `Cn1c(SCC(=O)Nc2cccc(C(=O)O)c2)nnc1-c1cc2cc(Br)ccc2o1`, the Potency entry in assay [1], in assay [2], in assay [3] and in assay [4] was “inactive” in each case.

As for `Cc1cc2nc3c(=O)n(Cc4ccccc4)c(=O)[nH]c3nc2cc1N`, in [5], the Potency was 3.66 µM (active). For the same molecule, the activation in assay [1] is 16.2% [at 17.1 µM, percent relative to cAMP agonist control]. Also, the Potency entry in assay [2] is “inactive”. Besides, in assay [3], the activity change, negative = inhibition is 0.816% [at 30.8 µM].

`O=c1oc2c3c(ccc2c2ccccc12)OCN(Cc1cccc(Cl)c1)C3`: the Potency result in [1], in [2], in [3] and in assay [4] was “inactive” each time.

On to `CN(C)c1ccc(/C=C(/C(=O)c2ccc(Cl)cc2Cl)n2cncn2)cc1`, for which the Potency in assay [1] is 112 µM (active); in assay [4] it was 70.8 µM (active). Also, the Potency entry in assay [3] is “inactive”.

With `COc1ccc(CCn2c(O)cc3nn(-c4nc5ccccc5s4)c(=O)c-3c2C)cc1`, the Potency entry in assay [1], in assay [2], in assay [3] and in assay [4] was “inactive” each time.

Take `O=C(O)CC/C(=C\c1ccc(N2CCCC2)c([N+](=O)[O-])c1)c1nc2ccccc2s1`: the Potency entry in assay [1], in assay [2], in [3] and in assay [4] was “inactive” each time.

Regarding `CCOC(=O)c1c(CSc2ccccc2)n(C)c2cc(Br)c(OCC(O)CNC(CO)(CO)CO)cc12` (stereo unspecified), the Potency in assay [1] was 89.1 µM (active); in assay [2], 26.9 µM (active). For the same molecule, the Potency entry in [3] and in [4] was “inactive” throughout.

On to `CN1/C(=C\C=C2/C(=O)Oc3ccccc3C2=O)C(C)(C)c2ccccc21`, for which the Potency result in assay [5] and in assay [2] was “inactive” in each case. In addition, the Potency in assay [4] is 20 µM (active).

Consider `CC(=O)OCCn1c2nc(=O)[nH]c(=O)c-2nc2cc(C)c(C)cc21`, for which the Potency in [5] is 0.919 µM (active); in [1], 100 µM (active); in [3], 100 µM (active).

Consider `Cn1cc(-c2cnc3c(NC=O)cc(-c4cccc(C(F)(F)F)c4)cn23)cn1`, for which the Potency entry in [2] and in assay [3] was “inactive” in each case.

For `O=S(=O)(c1ccccc1)c1nc(Nc2cccc(O)c2)sc1Cl`, the Potency result in [2] and in [3] was “inactive” in each case.

For the molecule `COc1cccc(CNc2cccc3cccnc23)c1O`, the Potency entry in assay [2] and in [3] was “inactive” in each case.

On to `Cc1cc(C(=O)CCC(=O)N2CCN(S(=O)(=O)c3ccccc3)CC2)c(C)s1`, for which the Potency in [1] was 112 µM (active). For the same molecule, the Potency entry in assay [3] and in [4] was “inactive” throughout.

For the molecule `Oc1ccc(Cl)cc1CNc1cccc2cccnc12`, the Potency result in assay [2] and in assay [3] was “inactive” throughout.

In the case of `Cc1cc2ccccn2c1C(=O)c1ccccc1Br`, the Potency entry in [2] and in assay [3] was “inactive” each time. Moreover, the Potency in assay [4] is 25.1 µM (active).

Turning to `CN(C)/C=C1\C=C2C(=O)c3ccccc3N2C1=O`, the Potency in assay [1] was 5.01 µM (active); in [4], 10 µM (active).

With `CC1CCN(c2ccc3c(c2)S(=O)(=O)c2cccc(C(=O)NC[C@@H]4CCCO4)c2C3=O)CC1`, the Potency result in [2] and in assay [3] was “inactive” each time.

With `O=C(c1cc(Cl)ccc1Cl)N1CCc2ccccc21`, in [2], the Potency was 33.8 µM (active). Moreover, the Potency entry in [3] is “inactive”.

As for `COC(=O)C(C)Sc1nc2ccsc2c(=O)n1Cc1ccccc1` (stereo unspecified), the Potency in assay [2] is 26.9 µM (active). The Potency result in [3] was “inactive”.

Take `O=C(CC1Sc2ccccc2NC1=O)OCc1cc(=O)oc2cc(O)ccc12` (stereo unspecified): the Potency entry in assay [2] and in assay [4] was “inactive” each time.

Turning to `O=c1oc2c(O)cccc2cc1-c1nc2ccccc2[nH]1`, in assay [2], the Potency entry is “inactive”. Further, in [3], the activity change, negative = inhibition is -8.32% [at 30.8 µM].

Turning to `Cc1ccnc(NCc2cccc3ccccc23)c1`, the Potency entry in [2], in [3] and in assay [4] was “inactive” in each case.

For `O=C(N/N=C/c1ccc(OC(=O)c2ccccc2Cl)cc1)c1cc(O)cc(O)c1`, the Potency entry in assay [2] and in [3] was “inactive” in each case.

On to `COC(=O)c1ccc(COc2ccc(/C=C(\C#N)c3nc4ccccc4[nH]3)cc2OC)o1`, for which the Potency result in assay [2] and in assay [3] was “inactive” throughout.

Take `S=C(Nc1ccc2nsnc2c1)NC1CCCCC1`: the Potency entry in assay [2] and in assay [3] was “inactive” each time.

Turning to `COc1ccc(/C=C/C(=O)c2cccs2)c(OC)c1`, in assay [6], the Potency was 6.31 µM (active). For the same molecule, the call in [7] and in assay [9] was inactive. In addition, the Potency result in assay [8] and in assay [2] was “inactive” each time.

In the case of `Cc1c(CCC(=O)O)c(=O)oc2c(C)c3occ(-c4ccc(Br)cc4)c3cc12`, the Potency result in assay [2], in assay [3] and in assay [4] was “inactive” throughout.

Take `COc1cccc(C2=NN(C(=O)c3ccco3)C(c3ccco3)C2)c1` (stereo unspecified): the Potency entry in [2], in assay [3] and in assay [4] was “inactive” in each case.

In the case of `CCN(CC)CCCC(C)n1c2nc(=O)[nH]c(=O)c-2nc2cc(Cl)ccc21` (stereo unspecified), the figures for the Potency in assay [1] and in assay [4] were 100 µM (active) and 63.1 µM (active), respectively.

For the molecule `CCN(CC)C1=CC2=CC(=C(C#N)C#N)CCC2CC1` (stereo unspecified), the Potency entry in assay [5] and in assay [3] was “inactive” in each case. Moreover, the results for the Potency in assay [1] and in [4] were 112 µM (active) and 25.1 µM (active), respectively.

In the case of `CN1c2ccsc2/C(=N/Nc2ccccc2)CS1(=O)=O`, the Potency entry in assay [3] is “inactive”.

Turning to `O=S(=O)(c1ccc2[nH]c3c(c2c1)CCCC3)N1CCCCC1`, the Potency entry in assay [2] and in [3] was “inactive” each time.

Take `CC(NC1=CC(=O)c2cccnc2C1=O)C(O)c1ccccc1` (stereo unspecified): the Potency result in [2] and in assay [3] was “inactive” each time.

Regarding `COc1cccc(Cn2c(=O)c3ccccc3n3nc(C)cc23)c1`, the Potency result in [2] and in assay [3] was “inactive” throughout.

With `CC1CCCN(C(=O)c2ccc(-c3ccccc3Cl)o2)C1` (stereo unspecified), the Potency result in assay [2] and in [3] was “inactive” in each case.

As for `Nc1ccc(CSc2ccc(Cl)cc2)c(Cl)c1`, the Potency in [2] is 21.3 µM (active). Besides, the Potency result in assay [3] is “inactive”.

As to `O/N=C(/c1ccc(F)cc1)C1CC1c1c(F)cccc1Cl` (stereo unspecified), the Potency result in assay [2] and in assay [3] was “inactive” in each case.

For `COc1ccccc1Oc1nc(-c2cccnc2)nc2ccccc12`, the Potency in assay [2] was 67.5 µM (active). The Potency result in assay [3] is “inactive”.

For `CCCCN(C)C1=CC2=CC(=C(C#N)C#N)CCC2CC1` (stereo unspecified), in [5], the Potency entry was “inactive”. In addition, the Potency was 126 µM (active) in assay [1] and 39.8 µM (active) in assay [4].

Regarding `COCCn1c(-c2ccc(OC)cc2)c(-c2ccc(OC)cc2)oc1=O`, the Potency result in assay [2] and in [3] was “inactive” each time.

`COc1ccc2sc(N(Cc3cccnc3)C(=O)c3ccco3)nc2c1`: the Potency entry in assay [2] was “inactive”.

For the molecule `Oc1ccc(Br)cc1CNc1cccc2cccnc12`, the Potency in [2] is 33.8 µM (active). The Potency entry in [3] is “inactive”.

For `COc1ccc(O)c(C(c2c(C)[nH][nH]c2=O)c2c(C)[nH][nH]c2=O)c1`, the Potency in [2] was 75.7 µM (active). Besides, the Potency entry in assay [3] is “inactive”.

Take `Clc1ccc(C2Nc3cccc4cccc(c34)N2)c(Cl)c1`: in assay [3], the Potency entry is “inactive”.

Consider `OCc1ccc(-c2ccccc2)c(-c2ccccc2)c1`, for which the Potency entry in assay [2] and in [3] was “inactive” each time.

Turning to `O=C(NCc1ccc(OC(F)(F)F)cc1)c1cccc2c1C(=O)c1ccc(N3CCCC3)cc1S2(=O)=O`, the Potency result in assay [2] is “inactive”. Further, in assay [4], the activation was 20% [at 30.8 µM].

Turning to `COc1ccc2c(c1)C(=O)CCC2c1ccccc1` (stereo unspecified), the Potency result in assay [2] and in assay [3] was “inactive” in each case.

As to `Oc1ccccc1Cc1c(O)ccc2ccccc12`, the Potency entry in assay [3] was “inactive”.

Turning to `COc1ccc(/C=N/n2cnc3c([nH]c4ccc(F)cc43)c2=O)cc1CN1CCCC1`, the Potency result in assay [4] was “inactive”.
